Screening results as filed in PubChem.
Sampled rows, rich in hits. Any-hit rate of the full collection: about 1.6%.
CCHF vOTU inh-1 = CCHFV vOTU protease inhibition; Pep-AMC fluorescence; 370,000 tested, 0.55% active; inhibition, % at 11.5 µM; note: 0% = vehicle wells with enzyme and 100% = no enzyme wells
Mtb hypoxia inh = Mtb hypoxia fluorescent reporter inhibition; M. tuberculosis hypoxia-regulated fluorescent reporter, fluorescence; fluorescence inhibition, % (test concentration not listed); 300,000 tested, 0.1% active; AID 1159583; in the data active = fluorescence inhibition mostly above about 23%, no sharp cut-off; inactive = mostly below about 17%
RN4220 kill = S. aureus RN4220 growth inhibition. inhibition, % (test concentration not listed). 330,000 tested, 0.33% active. OD600, 16 h. AID 1259311; in the data active = inhibition above about 85%;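 note: plate controls were untreated cells for no effect and reference antibiotic for full effect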
BJeLR lethal = BJeLR cell viability loss; BJeLR (HRASV12) viability, CellTiter-Glo ATP luminescence, 48 h; inhibition, % (test concentration not listed); 300,000 tested, 0.17% active; AID 1554; in the data active = inhibition above about 50%
Sa ugtP lethal = kills S. aureus RN4220 lacking UgtP; S. aureus RN4220 ugtP deletion, OD600 growth, 16 h; growth inhibition, % (test concentration not listed); 330,000 tested, 0.54% active; AID 1259309; in the data active = growth inhibition above about 68%;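 note: plate controls were untreated wells for no effect and antibiotic for full effect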
RecA intein inh = inhibitors of M. tuberculosis RecA intein splicing; cell-free RecA intein splicing, fluorescence; inhibition, % (no concentration beside the values); 290,000 tested, 0.75% active; AID 2221; in the data active = inhibition above about 30%;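 note: 0% = vehicle wells and 100% = reference inhibitor control wells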
CCHF vOTU inh-2 = CCHFV vOTU protease inhibition, confirmation; shares compounds with CCHF vOTU inh-1; Recombinant CCHFV vOTU, Pep-AMC fluorescence; inhibition, % at 11.5 µM; 1,900 tested, 17% active; AID 686976
* = called active by the depositor; nt = no result given. Cut-off read from the data, not from the text of the source, unless noted: active = inhibition above about 30%; inactive = the rest.

SMILES	CCHF vOTU inh-1	Mtb hypoxia inh	RN4220 kill	BJeLR lethal	Sa ugtP lethal	RecA intein inh	CCHF vOTU inh-2
O=C(Nc1ccccc1)Nc1ccc(-n2ccc(C(F)(F)F)n2)cc1	-3.7	-2.2	4.5	-7.1	-13.5	1.0	nt
O=C1NCC(c2ccccc2)N(CCc2cccc3ccccc23)C1=O (configuration not stated)	nt	-5.3	3.7	nt	0.2	nt	nt
CCOC(=O)c1oc2c(c1C)/C(=N/O)CCC2	32.7*	nt	nt	-8.6	nt	0.0	-7.1
CC1OC(CC(=O)O)CC2=C1C(=O)c1c(O)cccc1C2=O (configuration not stated)	92.9*	nt	nt	nt	nt	nt	98.2*
COC(=O)Nc1ccc(S(=O)(=O)N2CCC(C(=O)N3CCC(C)CC3)CC2)cc1	41.6*	0.9	5.5	7.8	5.2	0.2	-19.5
Cc1cc(C(=O)OCC(=O)N2CCOCC2)c2ccccc2n1	33.7*	nt	0.4	-4.4	-0.2	-4.6	-13.4
CC(NC(=O)c1nc[nH]c1C(=O)NC(C)c1ccccc1)C(=O)OC(C)(C)C (configuration not stated)	nt	17.8	6.4	nt	4.2	nt	nt
Cn1c(NC(=O)C=Cc2ccccc2)cc(=O)n(C)c1=O	nt	-2.3	5.5	nt	-12.0	nt	nt
Cc1ccc(N2C(=O)[C@@H]3[C@H](C2=O)C2c4ccccc4C=CN2[C@@H]3C(=O)c2ccco2)cc1 (some centres not stated)	77.7*	nt	nt	nt	nt	nt	101.3*
CCOC1OC(C(=O)NC2CC2)=CC(c2ccc(C(F)(F)F)cc2)C1CCCO (configuration not stated)	nt	-2.8	-3.2	nt	-6.3	nt	nt
Cc1ccc(S(=O)(=O)c2c(N)n(CCCO)c3nc4ccccc4nc23)cc1	-144.8	0.2	2.0	-0.6	4.6	-15.8	nt
COC(=O)C1C[C@@]2(O)C(O)C(O)C(O)CC2N1CC1CCCCC1 (some centres not stated)	nt	8.9	5.2	nt	4.1	nt	nt
